Screening data deposited in PubChem BioAssay by several laboratories.
MLLE-PAM2 inh = inhibitors of microRNA-mediated deadenylation, human PABP1 MLLE binding | GST-MLLE / FITC-PAM2 fluorescence polarization | actives 0.36% (n = 360,000) | inhibition, % at 20 µM | P11940; in the data active = inhibition above about 35%, passing the limit was not always enough;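 note: plate controls were DMSO wells with GST-MLLE for no effect and wells lacking GST-MLLE protein for full effect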
Target sequence (P11940 whole entry, looked up): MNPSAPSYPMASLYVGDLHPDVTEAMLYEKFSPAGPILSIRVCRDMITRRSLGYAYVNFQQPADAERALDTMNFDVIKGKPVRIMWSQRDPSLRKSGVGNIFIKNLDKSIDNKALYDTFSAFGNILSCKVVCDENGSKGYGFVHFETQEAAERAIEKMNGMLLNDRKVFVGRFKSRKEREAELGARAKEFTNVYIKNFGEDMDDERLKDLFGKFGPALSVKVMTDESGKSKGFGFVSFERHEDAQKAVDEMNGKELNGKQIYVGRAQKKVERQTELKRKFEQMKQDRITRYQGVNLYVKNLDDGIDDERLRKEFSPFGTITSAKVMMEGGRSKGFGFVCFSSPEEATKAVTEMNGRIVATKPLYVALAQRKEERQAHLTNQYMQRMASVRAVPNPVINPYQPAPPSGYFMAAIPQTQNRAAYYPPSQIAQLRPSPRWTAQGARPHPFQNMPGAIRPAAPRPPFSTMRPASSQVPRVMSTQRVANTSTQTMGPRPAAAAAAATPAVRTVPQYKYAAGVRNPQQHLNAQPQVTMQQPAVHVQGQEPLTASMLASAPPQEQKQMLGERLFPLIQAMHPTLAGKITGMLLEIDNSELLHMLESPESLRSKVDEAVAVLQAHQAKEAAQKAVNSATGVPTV
ALR H2O2 inh = blocks human ALR sulfhydryl oxidase activity | P55789 | inhibition, % (test concentration not listed) | actives 3.8% (n = 290,000) | purified ALR, DTT oxidation, H2O2 HRP-luminol luminescence;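 active = mean replicate inhibition above about 79%, with every replicate also reaching it, limit read from the data; inconclusive = only one of the two criteria met; inactive = mean below limit and not every replicate reaching it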
eIF4H FP inh = inhibitors of RNA binding by human eIF4H; Q15056; actives 0.94% (n = 290,000); eIF4H fluorescence polarization binding assay; inhibition, % at 35 µM;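 note: calls also rest on retests at 20 µM and on dose response follow-up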
SUMO HTRF inh = blocks human SUMOylation mediated by UBC9 | HTRF SUMOylation assay, SAE1/SAE2 + UBC9, in vitro | inhibition, % at 35 µM | actives 0.36% (n = 290,000) | AID 2006; in the data active = inhibition above about 50%, passing the limit was not always enough; inconclusive = no clear call, values can overlap the other calls
Efflux pump mplx = blocks antifungal efflux pumps in multiplex yeast assay; inhibition, % at 10 µM; actives 0.44% (n = 330,000); S. cerevisiae Candida pump triplex, Nile Red efflux;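 active = plate passing quality check with inhibition over a set limit, or well fluorescence over plate mean plus 4 SD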;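 note: Nile Red retained in pooled yeast measured as flow cytometry median fluorescence; 0% = buffer negative control and 100% = Enniatin B positive control; higher means more Nile Red kept so more efflux inhibition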
PABP FP inh = PABP-poly(A) binding inhibition; PABP-poly(A) RNA binding, fluorescence polarization; actives 1% (n = 290,000); AID 2014; inhibition, % at 35 µM; P11940;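 note: calls also rest on retests at 20 µM and on dose response follow-up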
Numbers without * were called inactive; u = inconclusive; x = no result given; + = active, no number. Shown are actives, neighbours in structure and some others; about 4.7% of the full set was active somewhere. Unless noted, the rule behind the calls is not given here.

SMILES	MLLE-PAM2 inh	ALR H2O2 inh	eIF4H FP inh	SUMO HTRF inh	Efflux pump mplx	PABP FP inh
Cc1cccc(NC(=O)CCS(=O)(=O)c2ccc3c(c2)NC(=O)CS3)n1	20.1	-5.3	64.0	4.4	-0.3	35.6*
CSc1ccc(NC(=O)NN(c2ccccc2)C2CCS(=O)(=O)C2)cc1 (stereo unspecified)	-0.9	x	x	x	x	x
C/C(=N/NC(=O)c1ccoc1C)c1ccc(NC(=O)c2ccncc2)cc1	-12.2	-1.4	-5.0	-7.0	-0.1	6.9
O=C1CC(NNC(=O)c2cccc(F)c2)C(=O)N1 (stereo unspecified)	-2.7	92.2*	0.7	-8.9	0.0	2.8
Oc1ccc(-c2n[nH]c(=S)n2Cc2ccccc2)cc1	-13.4	97.3*	-3.2	10.2	0.0	-7.0
CSc1ccccc1NC(=O)c1noc2c1CCC2	28.7	41.3	90.4*	-8.1	0.0	25.7*
CCc1ccc(/C=C2/C(=O)NC(=O)N2C(C)=O)cc1	-4.5	49.3	-1.4	14.0	-1.4	-1.2
CCn1c(SCc2ccccc2)nc2cc(S(N)(=O)=O)ccc21	-4.0	-1.6	-6.1	-2.5	0.4	1.9
CCOC(=O)c1cc(C#N)c(SCC(=O)Nc2ccc(C(C)=O)cc2)[nH]c1=O	16.8	98.9*	-2.8	6.8	-0.1	13.5
COc1ccc(C(C)=O)c(OCC(=O)NCCC2=CCCCC2)c1	-5.3	x	x	x	x	x
O=C(CCl)N(c1ccc(Cl)cc1)c1c[nH]c2ccccc12	5.3	97.9*	4.8	-5.3	0.1	1.0
O=S(=O)(c1ccc(NC(=S)Nc2ccccc2)cc1)N1CCOCC1	28.0	2.6	-7.4	6.1	0.0	3.4
CSc1ccccc1CNc1nc(NCC2CC2)nc2ccsc12	14.2	x	x	x	x	x
FC(F)(F)c1ccc(Cl)c(-n2c(-c3cc(-c4ccco4)[nH]n3)n[nH]c2=S)c1	-54.5	45.0	u	30.9	0.2	32.6*
O=C(c1ccc(Cl)s1)N1CCN(c2ccccc2)CC1	-4.4	97.1*	8.7	2.4	0.3	14.8
COc1ccc(/C=C2/N=C3CCCCCN3C2=O)cc1	3.7	-2.1	-5.1	-3.1	0.4	-3.9
CN(CC(=O)Nc1ccccc1Cl)C(=O)COC(=O)c1cnccn1	1.9	-3.4	-9.2	11.0	-0.4	11.0
C=CCNc1nc2cc(-c3ccccc3C)sc2c(=O)n1C	-14.4	x	x	x	x	x
Clc1ccc(-c2nc3ncccn3c2Nc2ccc3c(c2)OCO3)cc1	-2.0	0.2	61.1*	0.9	-0.1	53.8*
O=C1CCCC2=C1C(c1ccc(Cl)cc1)n1c(s/c(=C\c3ccc4ccncc4c3)c1=O)=N2 (stereo unspecified)	-53.3	24.7	55.2*	22.0	0.2	+
Cc1ccc(C(=O)Nc2ccccc2N2CCCCC2)cc1	-7.0	x	-6.0	-21.2	0.0	-4.7
N#Cc1ncc(C(F)(F)F)cc1Sc1ccc(N)cc1	-1.8	82.2*	4.6	0.6	-0.1	-15.1
COc1ccc(Cc2nnc(N/N=C/c3ccc(O)cc3)[nH]c2=O)cc1OC	-23.7	41.4	22.2	-72.0	0.3	6.1
Clc1ccc(SCc2cn3ccccc3n2)cc1	8.4	-12.5	2.2	2.1	-0.1	-3.8
N#CC1(C#N)CC(C=O)=C(N)C1(C#N)CC(=O)C12CC3CC(CC(C3)C1)C2 (stereo unspecified)	-13.1	96.3*	48.1	19.1	-0.2	18.8
SMILES	MLLE-PAM2 inh	ALR H2O2 inh	eIF4H FP inh	SUMO HTRF inh	Efflux pump mplx	PABP FP inh
O=C(O)c1ccc(-c2nc3ccccc3s2)o1	13.8	0.9	7.1	20.1	0.1	8.1
Cc1ccc(C(=O)Nc2ccccc2N2CCCC2)cc1	-0.9	98.5*	82.6*	9.0	-0.1	83.2*
Nc1nonc1NC(=O)CSc1nc2ccccc2s1	-16.8	98.4*	6.2	17.9	-0.1	-1.3
O=S(=O)(c1ccc(S(=O)(=O)N(Cc2ccccc2)Cc2ccco2)cc1)N1CCCC1	-8.2	94.3*	x	x	0.0	x
O=C(O)c1ccc(Cl)c2c1C1C=CCC1C(c1ccccn1)N2 (stereo unspecified)	x	-18.9	99.7*	32.9	-0.1	81.2*
O=C(O)CCc1nnc(SCC(=O)Nc2ccc(Cl)c(C(F)(F)F)c2)[nH]c1=O	7.2	47.3	4.6	-1.6	0.2	5.8
C/C(=N\Nc1ccccn1)c1ccc(N2CCOCC2)cc1	-27.7	98.0*	-1.1	24.5	-0.1	-1.6
Cc1ccc(CNC(=O)C(NS(=O)(=O)c2ccc3nc(C)sc3c2)C(C)C)cc1 (stereo unspecified)	-4.7	93.3*	-4.9	2.5	0.1	5.2
O=C(Cc1ccccc1)NNC(=S)NC(=O)c1cccs1	17.4	97.0*	3.9	-12.7	0.0	-0.1
COc1ccc2nc(C)cc(SCC(=O)N/N=C/c3ccc(O)c(O)c3)c2c1	2.3	88.3*	-8.6	-2.3	0.0	-8.7
Cc1ccccc1OCC(=O)OCC(=O)NC1CC1	-1.8	-7.8	x	x	-0.1	x
CCOC(=O)C1(C)CCN1C(=O)/C=C/c1ccccc1 (stereo unspecified)	0.5	x	x	x	x	x
CCOc1c(Br)cc(/C=C(\C#N)C(=O)NC2CC2)cc1OC	4.7	56.2	28.0	9.2	-0.1	1.4
COc1ccc(NC2CCCN(C(=O)c3cccc(C)n3)C2)cc1OC (stereo unspecified)	1.9	u	0.6	-0.4	0.6	4.3
COc1ccc(-c2nc(CN3CCC(C(=O)N4CCc5ccccc54)CC3)c(C)o2)cc1OC	-6.3	-12.9	-6.1	0.6	-0.1	2.5
CC1=[N+](C)N(c2ccccc2)C(=O)C1N=Cc1c(Cl)cccc1Cl (stereo unspecified)	7.9	8.0	-0.8	7.6	-0.2	-6.7
O=C(COc1ccc2ccccc2c1)Nc1nnc(-c2ccco2)s1	x	-7.1	17.6	33.6	-0.1	2.2
Cc1oc(-c2ccc(Cl)cc2)nc1CS(=O)CC(=O)NC1CCCCC1 (stereo unspecified)	-1.5	97.0*	-9.3	38.0	0.1	4.3
O=C(NNC(=S)NC(=O)c1ccccc1[N+](=O)[O-])c1ccccc1Cl	9.1	5.1	10.6	-29.5	-0.4	-3.2
COCCN1C=C2C(=O)C(C)(OC(=O)CCC(=O)OC)C(=O)C=C2C=C1C1CC1 (stereo unspecified)	37.6	2.5	69.0	21.9	0.1	35.8
Nn1c(SCc2cn3ccccc3n2)nnc1-c1ccncc1	-5.9	-0.6	-3.7	22.9	0.4	-14.8
CCN(CC(=O)NCc1cccs1)C(=O)c1ccc(S(=O)(=O)Nc2ccccc2C)cc1	-2.1	-6.4	x	x	0.0	x
CC1Cc2ccccc2N1C(=O)CCS(=O)(=O)c1ccc2c(c1)NC(=O)CS2 (stereo unspecified)	-15.7	-1.3	57.5	0.5	0.0	13.3*
COc1cccc(C2c3[nH]c4ccccc4c3C[C@H]3C(=O)N(c4ccccc4C(=O)N4CCCC4C(=O)O)C(=O)N23)c1 (stereo partly specified)	39.0	97.2*	11.9	-8.3	0.1	-8.7
Cc1ccc2nc(N3CCN(C(=O)CCC(=O)O)CC3)nc(-c3ccccc3)c2c1	8.8	11.4	-3.7	21.5	0.1	-2.7
CCCCCCc1ccc(N2C[C@H](Cc3ccccc3)[C@@H](CC(=O)Nc3ccccc3)C2=O)cc1	8.1	-2.5	-4.8	1.7	0.3	-9.7
CC1(C(=O)NS(=O)(=O)c2ccc(F)cc2F)CCN1C(=O)Cc1ccc(Cl)cc1Cl (stereo unspecified)	-3.9	x	x	x	x	x
